Measured values from publication PMC12820563, “FoxP3 forms a head-to-head dimer in vivo and stabilizes its multimerization on adjacent microsatellites”.
The full ranking holds about 16,000 sequences; the median of “rpm ratio (pull-down/input)” is about 0.5, and the highest 2% start at about 5.5. The sample holds the highest values, similar sequences and a random draw of the others, so the mix is not that of the screen.

The sequences below were run against T1, MBP-FoxP3dN (Mus musculus, UniProt Q99JB6 188-423) (assay: PD-seq (MBP pull-down with sequencing); 20 mM Tris-HCl pH 7.5, 100 mM NaCl, 1.5 mM MgCl2, 0.4 uM protein, 0.1 uM dsDNA library, 30 min, room temperature, amylose pull-down; high values mean tight binding). Details: protein: recombinant; tags: His6-MBP; chain copies: 2; dsDNA, one strand shown.
T1 sequence: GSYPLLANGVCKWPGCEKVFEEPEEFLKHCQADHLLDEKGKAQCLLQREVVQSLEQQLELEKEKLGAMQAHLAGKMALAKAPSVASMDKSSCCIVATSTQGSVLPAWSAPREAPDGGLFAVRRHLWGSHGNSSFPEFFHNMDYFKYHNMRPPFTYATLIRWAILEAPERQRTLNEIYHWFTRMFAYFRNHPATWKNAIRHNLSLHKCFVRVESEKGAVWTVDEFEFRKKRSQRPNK
How it was run: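 His6-MBP-tagged mouse FoxP3 or FoxP1 fragment lacking the N-terminus, expressed in E. coli, was mixed at 0.4 µM with 0.1 µM Klenow-filled double-stranded degenerate DNA library. Incubation was 30 min at room temperature in Tris pH 7.5 buffer with NaCl and MgCl2. Complexes were caught on amylose resin and washed three times; DNA was released with proteinase K, PCR-barcoded and Illumina-sequenced. Binding is reads-per-million enrichment, pull-down over input, with replicates pooled.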

Sequence | binding signal
GATGATTGTTCTCCCAGCTGATGAATTCAATTCGTCGAGTAAACAAATTTTCCTAATCTTTCTGTTCAAGCGCCATCTAC | 0.665 RPM ratio (pull-down/input)
GATGATTGTTCTCCCAGCTGATGAATTTCATCTGTCGAGTAAACAAATTTTCCTAATCTTTCTGTTCAAGCGCCATCTAC | 0.411 RPM ratio (pull-down/input)
GATGATTGTTCTCCCAGCTGATGAATTGGTTATTTCGAGTAAACAAATTTTCCTAATCTTTCTGTTCAAGCGCCATCTAC | 3.1 RPM ratio (pull-down/input)
GATGATTGTTCTCCCAGCTGATGAATTATTATTATCGAGTAAACAAATTTTCCTAATCTTTCTGTTCAAGCGCCATCTAC | 1.99 RPM ratio (pull-down/input)
GATGATTGTTCTCCCAGCTGATGAATTGGTCTCTTCGAGTAAACAAATTTTCCTAATCTTTCTGTTCAAGCGCCATCTAC | 0.388 RPM ratio (pull-down/input)
GATGATTGTTCTCCCAGCTGATGAATTGGTTAACTCGAGTAAACAAATTTTCCTAATCTTTCTGTTCAAGCGCCATCTAC | 0.469 RPM ratio (pull-down/input)
GATGATTGTTCTCCCAGCTGATGAATTTTGACCATCGAGTAAACAAATTTTCCTAATCTTTCTGTTCAAGCGCCATCTAC | 0.551 RPM ratio (pull-down/input)
GATGATTGTTCTCCCAGCTGATGAATTTATTCTTTCGAGTAAACAAATTTTCCTAATCTTTCTGTTCAAGCGCCATCTAC | 0.542 RPM ratio (pull-down/input)
GATGATTGTTCTCCCAGCTGATGAATTTGTATACTCGAGTAAACAAATTTTCCTAATCTTTCTGTTCAAGCGCCATCTAC | 7.1 RPM ratio (pull-down/input)
GATGATTGTTCTCCCAGCTGATGAATTTCTGTTATCGAGTAAACAAATTTTCCTAATCTTTCTGTTCAAGCGCCATCTAC | 1.07 RPM ratio (pull-down/input)
GATGATTGTTCTCCCAGCTGATGAATTGTATCTCTCGAGTAAACAAATTTTCCTAATCTTTCTGTTCAAGCGCCATCTAC | 1.51 RPM ratio (pull-down/input)
GATGATTGTTCTCCCAGCTGATGAATTGACTATGTCGAGTAAACAAATTTTCCTAATCTTTCTGTTCAAGCGCCATCTAC | 0.449 RPM ratio (pull-down/input)
GATGATTGTTCTCCCAGCTGATGAATTGATTTGTTCGAGTAAACAAATTTTCCTAATCTTTCTGTTCAAGCGCCATCTAC | 3.85 RPM ratio (pull-down/input)
GATGATTGTTCTCCCAGCTGATGAATTAGTTTACTCGAGTAAACAAATTTTCCTAATCTTTCTGTTCAAGCGCCATCTAC | 5.83 RPM ratio (pull-down/input)
GATGATTGTTCTCCCAGCTGATGAATTCGCATTGTCGAGTAAACAAATTTTCCTAATCTTTCTGTTCAAGCGCCATCTAC | 3.91 RPM ratio (pull-down/input)
GATGATTGTTCTCCCAGCTGATGAATTTTGCTGTTCGAGTAAACAAATTTTCCTAATCTTTCTGTTCAAGCGCCATCTAC | 5.2 RPM ratio (pull-down/input)

Sequence | binding signal
GATGATTGTTCTCCCAGCTGATGAATTATGTTTGTCGAGTAAACAAATTTTCCTAATCTTTCTGTTCAAGCGCCATCTAC | 7.57 RPM ratio (pull-down/input)
GATGATTGTTCTCCCAGCTGATGAATTGTGTTGATCGAGTAAACAAATTTTCCTAATCTTTCTGTTCAAGCGCCATCTAC | 7.06 RPM ratio (pull-down/input)
GATGATTGTTCTCCCAGCTGATGAATTCTTTGTCTCGAGTAAACAAATTTTCCTAATCTTTCTGTTCAAGCGCCATCTAC | 0.413 RPM ratio (pull-down/input)
GATGATTGTTCTCCCAGCTGATGAATTCAGCCACTCGAGTAAACAAATTTTCCTAATCTTTCTGTTCAAGCGCCATCTAC | 5.07 RPM ratio (pull-down/input)
GATGATTGTTCTCCCAGCTGATGAATTCTCCATGTCGAGTAAACAAATTTTCCTAATCTTTCTGTTCAAGCGCCATCTAC | 0.249 RPM ratio (pull-down/input)
GATGATTGTTCTCCCAGCTGATGAATTGATAATCTCGAGTAAACAAATTTTCCTAATCTTTCTGTTCAAGCGCCATCTAC | 0.411 RPM ratio (pull-down/input)
GATGATTGTTCTCCCAGCTGATGAATTGAGCTGGTCGAGTAAACAAATTTTCCTAATCTTTCTGTTCAAGCGCCATCTAC | 0.419 RPM ratio (pull-down/input)
GATGATTGTTCTCCCAGCTGATGAATTGTTATCCTCGAGTAAACAAATTTTCCTAATCTTTCTGTTCAAGCGCCATCTAC | 2.64 RPM ratio (pull-down/input)
GATGATTGTTCTCCCAGCTGATGAATTCGTGCATTCGAGTAAACAAATTTTCCTAATCTTTCTGTTCAAGCGCCATCTAC | 6.29 RPM ratio (pull-down/input)
GATGATTGTTCTCCCAGCTGATGAATTTTATTTCTCGAGTAAACAAATTTTCCTAATCTTTCTGTTCAAGCGCCATCTAC | 1.53 RPM ratio (pull-down/input)
GATGATTGTTCTCCCAGCTGATGAATTTTGTTGATCGAGTAAACAAATTTTCCTAATCTTTCTGTTCAAGCGCCATCTAC | 7.34 RPM ratio (pull-down/input)
GATGATTGTTCTCCCAGCTGATGAATTAAATCTCTCGAGTAAACAAATTTTCCTAATCTTTCTGTTCAAGCGCCATCTAC | 0.29 RPM ratio (pull-down/input)
GATGATTGTTCTCCCAGCTGATGAATTGCTCCAATCGAGTAAACAAATTTTCCTAATCTTTCTGTTCAAGCGCCATCTAC | 0.467 RPM ratio (pull-down/input)
GATGATTGTTCTCCCAGCTGATGAATTTCTGTGTTCGAGTAAACAAATTTTCCTAATCTTTCTGTTCAAGCGCCATCTAC | 0.716 RPM ratio (pull-down/input)
GATGATTGTTCTCCCAGCTGATGAATTTGCCAACTCGAGTAAACAAATTTTCCTAATCTTTCTGTTCAAGCGCCATCTAC | 0.47 RPM ratio (pull-down/input)
